From PubChem BioAssay
Where “and” joins values, the source holds several entries; their conditions need not be identical. Equal values may be shown once. Calls of active or inactive are those of the source.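 The calls were made as follows, unless noted: active = mean z-score across replicates of 1.96 or higher in either the MELAS or the Rieske mutant cell line; inactive = the rest.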

Legend:
[1] = Wnt pathway potentiators raising nuclear beta-catenin – imaging, WNT3A-conditioned medium, mouse C2C12, NPC library, primary screen (AID 1117326; in the data active = nuclear beta-catenin stimulation mostly above about 4.2%, no sharp cut-off; inactive = mostly below about 10%; also: reference of the scale not given here); conditions: stronger effect = higher value
[2] = stimulators of insulin release from INS-1E, primary screen, cell-based, 5 mM glucose, NPC library (AID 1117329;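 active = compound raises insulin release from rat beta cells at 5 mM glucose, no numeric limit stated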; also: reference of the scale not given here); conditions: rat INS-1E insulin secretion, at 10 µM, stronger effect = higher value
[3] = growth inhibition of GSK3B-pretreated HCT116 cells – cell-based, CellTiter-Glo, 0.2 to 20 µM (AID 1117336;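 active = compounds lowering colon cancer cell viability after pretreatment blocking the GSK3B kinase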); conditions: HCT116 viability after GSK3B inhibitor, at 20 µM, stronger effect = higher value
[4] = inhibition of endothelial tube formation, primary screen, imaging, VEGF stimulated, CD31 staining, tube area, NPC library (AID 1117340;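 active = compound that reduces growth-factor-driven endothelial tube area in a mixed cell culture, no cutoff stated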); conditions: VEGF-stimulated ADSC/ECFC co-culture, at 10 µM, stronger effect = higher value
[5] = GLP1 release stimulators, primary, NCI-H716, NPC library (AID 1117341;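 active = compound raises GLP1 secretion from the human gut endocrine cells, with no numeric limit stated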; also: reference of the scale not given here); conditions: NCI-H716 cells, at 10 µM, stronger effect = higher value
[6] = HCT116 colon cancer cell growth inhibition, primary screen, CellTiter-Glo luminescence, NPC library (AID 1117342;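 active = compounds that lower survival of HCT116 colon cancer cells in the luminescence readout, no numeric limit stated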); conditions: at 20 µM (top of the series)
[7] = reduced SW480 viability measured with CellTiter-Glo, NPC library, primary (AID 1117343;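 active = compounds that lower viability of the colon cancer cells in the luminescence readout, with no numeric limit stated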); conditions: CellTiter-Glo luminescence; at 20 µM (top of the series) unless noted
[8] = NPC library primary testing for decreased DLD-1 cell viability via CellTiter-Glo (AID 1117346;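 active = compounds that lower survival of DLD-1 colon cancer cells in the luminescence readout, no cutoff given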); conditions: DLD-1 viability, CellTiter-Glo luminescence; at 20 µM (top of the series)
[9] = viability loss with induced miR-34 in A549 – imaging, A549 dox-inducible miR-34, nuclei and caspase counts, primary screen (AID 1347080;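 active = compounds whose cell count with miR-34 switched on is under 0.7 times the count with it off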); conditions: A549 miR-34 inducible, Hoechst nuclei count, 48 h
[10] = MELAS cybrid and Rieske KO viability enhancers – cell-based, MELAS cybrids, Rieske KO mouse fibroblasts, CellTiter-Glo, primary screen (AID 1508586); conditions: low glucose;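 also: z relative to plate mean and SD of compound and empty wells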
[11] = galactose survival enhancers in mitochondrial complex I cybrids – cell-based, galactose medium, ATP luminescence, primary screen (AID 1645843;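 active = z-score of at least 1.8 in each of two replicates, scored against plate mean and spread of sample wells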;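 also: positive z means more ATP and so rescue of galactose-driven cybrid death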); conditions: complex I mutant cybrid cells, 72 h, stronger effect = higher value
[12] = P. berghei load reduction in hepatocytes – cell-based, HepG2, luciferase luminescence, HepG2 viability, primary screen (AID 624349; in the data active = parasite load remaining mostly below about 12%, no sharp cut-off; inactive = mostly above about 10%;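 also: 100% = mean of DMSO negative control wells on the same plate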); conditions: P. berghei liver stage in HepG2, luciferase luminescence, concentration not given here; parasite load remaining: stronger effect = lower value; viability: measured here: HepG2 viability without parasites
[13] = molecular target: NAD(+) hydrolase SARM1 (Homo sapiens) (UniProt Q6SZW1); test: blocking NAD cleavage by SARM1 SAM-TIR – cell lysate, NAD-Glo luminescence (AID 1508614;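 active = compound whose remaining NAD level is above about 45 nM, limit read from the data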;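 also: higher remaining NAD means stronger inhibition of SARM1 NADase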); conditions: SAM-TIR HEK293T lysate NADase, at 1 µM, stronger effect = higher value
NAD(+) hydrolase SARM1 (Homo sapiens), sequence (Q6SZW1 whole entry, looked up): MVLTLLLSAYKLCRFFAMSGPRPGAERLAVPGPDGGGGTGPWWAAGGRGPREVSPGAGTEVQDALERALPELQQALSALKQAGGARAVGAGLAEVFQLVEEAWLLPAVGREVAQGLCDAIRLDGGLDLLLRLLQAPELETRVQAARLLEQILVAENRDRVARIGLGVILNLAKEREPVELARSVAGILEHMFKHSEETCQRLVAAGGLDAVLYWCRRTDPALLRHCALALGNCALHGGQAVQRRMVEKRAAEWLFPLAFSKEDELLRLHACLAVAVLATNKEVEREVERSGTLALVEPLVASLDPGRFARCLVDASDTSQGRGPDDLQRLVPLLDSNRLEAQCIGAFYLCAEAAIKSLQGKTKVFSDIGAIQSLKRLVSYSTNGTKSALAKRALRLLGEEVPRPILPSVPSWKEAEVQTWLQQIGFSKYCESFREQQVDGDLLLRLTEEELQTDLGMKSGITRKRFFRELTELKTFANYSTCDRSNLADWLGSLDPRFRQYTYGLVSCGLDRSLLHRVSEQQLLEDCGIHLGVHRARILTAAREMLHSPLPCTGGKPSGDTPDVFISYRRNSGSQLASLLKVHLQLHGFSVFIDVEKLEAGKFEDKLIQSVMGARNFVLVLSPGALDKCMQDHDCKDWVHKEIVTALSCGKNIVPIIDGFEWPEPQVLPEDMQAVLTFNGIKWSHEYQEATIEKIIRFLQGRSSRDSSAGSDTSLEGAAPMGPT

[14] = stronger effect = lower value, cell number ratio, induced over uninduced
[15] = measured here: relative caspase fold change +Dox/-Dox
[16] = measured here: total cells with miR-34 induction, stronger effect = lower value
[17] = measured here: total cells without miR-34 induction
[18] = MELAS cybrid survival, CellTiter-Glo 48 h, stronger effect = higher value
[19] = Rieske KO mouse fibroblast survival, CellTiter-Glo 72 h

Structure (SMILES)	nuclear beta-catenin stimulation ([1]; at 10 µM)	nuclear beta-catenin stimulation ([1]; stimulation, at 2 µM) [%]	insulin secretion stimulation [2]	viability decrease [3]	tube area decrease [4]	GLP1 secretion stimulation [5]	inhibition of viability [6]	viability decrease (inhibition) [7]	viability decrease (inhibition) [8]	fold change [9, 14]	fold change [9, 15]	cell count [9, 16]	cell count [9, 17]	z-score [10, 18]	z-score [10, 19]	z-score [11]	parasite load remaining [12]	viability [12]	remaining NAD [13]
CCn1c(=O)c2c(nc(C=Cc3ccc(OC)c(OC)c3)n2C)n(CC)c1=O	-0.2% (inactive)	-0.6	-0.7% (inactive)	-2.3% (inactive)	14.4% (inactive)	-3% (inactive)	-3.5% (inactive)	4.6% (inactive)	-22% (inactive)	0.891 (inactive)	0.866	8640	9700	0.103 (inactive)	0.0933				
Cc1ccc(Cl)c(OCC(O)CNC(C)(C)C)c1 (configuration not stated)	0.2% (inactive)	0.1	1% (inactive)	-43.6% (inactive)	-6.8% (inactive)	0% (inactive)	-1.43% (inactive)	-8.9% (inactive)	-15.9% (inactive)	0.861 (inactive)	0.19	8600	9990	0.548 (inactive)	-0.195	0.405 (inactive)			
C#CC1(O)CC[C@H]2[C@@H]3CCC4=CCCC[C@@H]4[C@H]3CC[C@@]21C (some centres not stated)	0.9% (inactive)	0.1	16.9% (inactive)	110% (active)	14.7% (inactive)	20.3% (active)	113% (active)	132% (active)	102% (active)	0.949 (inactive)	1.31	8290	8740	0.595 (inactive)	0.485		25.2% (inactive) and 119% (inactive)	48.4% and 91.7%	
C=CCN1C[C@H](C(=O)N(CCCN(C)C)C(=O)NCC)C[C@@H]2c3cccc4[nH]cc(c34)C[C@H]21	-1.1% (inactive)	0.7	0% (inactive)	-6.9% (inactive)	-11.9% (inactive)	0.5% (inactive)	-2% (inactive)	22.3% (inactive)	59% (active)	0.881 (inactive)	1.06	8560	9720	-0.306 (inactive)	-1.44	-0.085 (inactive)	25.1% (inactive)	72%	
CC(=O)OCC(=O)[C@@]1(O)CC[C@H]2[C@@H]3CCC4=CC(=O)C=C[C@]4(C)[C@@]3(F)[C@@H](O)C[C@@]21C	0.8% (inactive)	0	-2.1% (inactive)	9.45% (inactive)	-21.7% (inactive)	3.3% (inactive)	-4.3% (inactive)	42.5% (inactive)	23% (inactive)	0.893 (inactive)	1.25	4910	5500	-1.23 (inactive)	0.0318		53.1% (inactive) and 126% (inactive)	50.3% and 103%	10 nM (inactive)
CN(Cc1ccc(C(C)(C)C)cc1)Cc1cccc2ccccc12	-1.4% (inactive)	-0.7	-1% (inactive)	37.6% (inactive)	7.1% (inactive)	-4% (inactive)	50.7% (active)	62.7% (active)	37.8% (inactive)	0.848 (inactive) and 0.895 (inactive)	0.76 and 0.344	7540 and 9920	8900 and 11100	-0.284 (inactive) and -0.0947 (inactive) and -0.415 (inactive)	-0.307 and 0.166 and -0.508	-1.71 (inactive)	43.3% (inactive)	140%	
